# SMARCA2 activ = increases SMARCA2 function in MMTV reporter cells; 370,000 tested, 1% active; activation, % at 9.1 µM; MG213 cells, MMTV-luciferase reporter, dexamethasone, overnight; in the data active means activation above about 7.8%;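 further: 0% = vehicle wells and 100% = reference activator wells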
# esBAF inh = SWI/SNF esBAF complex inhibition. mouse ES cells, Bmi1-luciferase knock-in reporter, 24 h; 100% = twice the neutral-well signal. reporter increase, % at 12.5 µM. 350,000 tested, 2% active. AID 602393; in the data active means activation above about 40%;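 further: 0% = median of the plate's neutral control wells and 100% = double that signal; a rise in the Bmi1 reporter signal indicates esBAF inhibition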
# Rtt109 Vps75 = C. albicans Rtt109 histone acetyltransferase inhibition; purified Rtt109/Vps75, ThioGlo CoA-SH fluorescence, 4 h; inhibition, % at 34.9 µM; 330,000 tested, 0.16% active;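 active means inhibition of at least 50% in every replicate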
# dFosB act-1 = mouse delta FosB homodimer activation | purified delta FosB, TAMRA-CDK5 oligo fluorescence polarization; percent of positive-control signal above neutral wells | 340,000 tested, 0.99% active | activation, % at 25 µM | P13346;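 active means mean activation above about 17%, with every replicate also reaching it, limit read from the data, passing the limit was not always enough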
# Target sequence (P13346 whole entry, looked up): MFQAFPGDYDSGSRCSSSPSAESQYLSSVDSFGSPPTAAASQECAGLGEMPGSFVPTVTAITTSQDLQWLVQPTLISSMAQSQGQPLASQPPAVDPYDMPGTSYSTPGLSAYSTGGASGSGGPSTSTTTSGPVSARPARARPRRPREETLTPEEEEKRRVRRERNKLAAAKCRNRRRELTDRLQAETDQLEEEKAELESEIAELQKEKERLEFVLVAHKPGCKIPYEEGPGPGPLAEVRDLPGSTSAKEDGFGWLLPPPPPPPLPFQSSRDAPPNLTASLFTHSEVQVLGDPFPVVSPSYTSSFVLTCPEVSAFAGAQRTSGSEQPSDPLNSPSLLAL
# CDK5 inh = blocks human CDK5/p35 kinase activity; 330,000 tested, 0.01% active; inhibition, % at 10 µM; Recombinant CDK5/p35, ADP-Glo luminescence, 60 min;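 active means highest replicate inhibition of at least 50% and at least 75% of replicates reaching 50%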;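 further: plate controls were DMSO neutral control for no effect and GW8510 at 10 µM for full effect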
# DYRK1A inh = inhibitors of rat Dyrk1A kinase; Q63470; ADP-Glo luminescence, NFATc1 peptide; inhibition, % at 12.5 µM; 310,000 tested, 0.43% active; in the data active means inhibition above about 50%;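 further: plate controls were vehicle with enzyme for no effect and no enzyme for full effect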
# dFosB act-2 = activators of mouse delta FosB homodimer DNA binding; shares compounds with dFosB act-1; activation, % at 24.9 µM; purified delta FosB, TAMRA-CDK5 oligo fluorescence polarization; normalised: neutral wells 0, positive control 100; 2,400 tested, under 10 active;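 active means highest replicate activation at or above 34% and every replicate reaching that threshold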;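 further: higher polarization means more probe DNA bound by delta FosB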
# Starred values were filed as active, the others as inactive; x = no result shown. Hits are enriched below; roughly 3.2% of the tested compounds scored in any of these assays.
SMILES,SMARCA2 activ,esBAF inh,Rtt109 Vps75,dFosB act-1,CDK5 inh,DYRK1A inh,dFosB act-2
CCN(CC)CCNc1ncnc2c1sc1nc(N3CCOCC3)c3c(c12)CCCC3,5.1,x,1.8,31.0*,-1.0,x,-5.8
CC(=O)c1c(C)[nH]c(C(=O)OCC(=O)c2ccc3c(c2)NC(=O)CO3)c1C,-2.7,3.2,1.3,29.6*,-1.1,x,3.9
Cc1ccccc1/C=N/Nc1ccnc2cc(Cl)ccc12,-2.4,x,-12.5,38.4*,2.5,4.5,1.5
C[C@H](CO)N1C[C@H](C)[C@H](CN(C)C(=O)CN2CCOCC2)Oc2ncc(C#CCN(C)C)cc2C1=O,x,-6.0,x,x,x,x,x
COc1ccccc1S(=O)(=O)N[C@H]1CC[C@@H](CC(=O)N2CCOCC2)O[C@H]1CO,x,-5.6,x,x,x,x,x
O=C(COc1ncnc2ccc(Br)cc12)NCc1ccco1,-3.3,x,-5.3,22.4*,0.5,6.9,-6.5
COC(=O)c1ccc(NC(=O)CNC(=O)c2sc3ccccc3c2Cl)cc1,2.5,0.7,4.0,53.5*,-1.2,2.3,3.1
O=C(Nc1cccc2c1CCCC2)C1CCCN(S(=O)(=O)c2cccc3nonc23)C1 (centres undefined),-0.9,x,-4.7,24.3*,-0.2,-1.4,4.2
Cc1ccc(S(=O)(=O)N(C)C[C@@H]2OCCCC[C@@H](C)Oc3ccc(NC(=O)Nc4ccccc4)cc3C(=O)N([C@H](C)CO)C[C@H]2C)cc1,x,2.4,x,x,x,x,x
Cc1sc2nc(SCC(=O)Nc3ccccc3F)[nH]c(=O)c2c1C,-2.2,8.1,3.7,22.5*,0.0,-2.0,0.2
CO[C@H](CN(C)C(=O)c1ccccc1F)[C@H](C)CN([C@H](C)CO)S(=O)(=O)c1ccc(C)cc1,x,-3.7,x,x,x,x,x
CCOc1ccc(-n2c(SCC(=O)Nc3cc(C)on3)nc3c([nH]c4ccccc43)c2=O)cc1,-2.0,-3.1,3.6,41.1*,0.3,1.7,2.6
O=C(Cc1ccc(-n2c(=O)c3sccc3n(CC(=O)Nc3ccccc3F)c2=O)cc1)NCc1ccco1,-0.8,-4.8,4.5,52.4*,-0.5,0.4,4.6
Cc1ccc(C)c(N2CCN(C(=O)CCc3nc(-c4ccccc4F)no3)CC2)c1,-0.6,2.6,4.7,-8.9,-1.4,-0.2,x
C#CCn1c(=NC(=O)c2ccc(S(=O)(=O)N3CCCc4ccccc43)cc2)sc2cc(S(N)(=O)=O)ccc21,-3.8,x,6.3,58.9*,0.4,-0.7,2.1
COc1cc(C2NC(C(=O)O)Cc3c2[nH]c2ccccc32)cc(OC)c1OC (centres undefined),-0.5,-3.8,-2.3,1.9,0.5,1.2,x
CO[C@H]1CN(C)C(=O)c2ccc(NC(=O)Nc3ccccc3F)cc2OC[C@@H](C)NC[C@H]1C,x,2.2,x,x,x,x,x
COc1ccc(CNC(=O)Cc2csc(Nc3nc(=S)[nH]c4ccccc34)n2)cc1,0.5,0.3,4.6,35.4*,-0.9,15.2,6.9
CO[C@@H](CN(C)C(=O)c1ccccc1F)[C@@H](C)CN([C@@H](C)CO)S(=O)(=O)c1ccc(C)cc1,x,-2.2,x,x,x,x,x
C=CCn1c(NCc2ccccc2O)nc2ccccc21,1.4,30.7,3.8,0.8,-0.9,-6.2,x
O=C(CCC(=O)Nc1ccccc1)NNC(=O)C(c1ccccc1)c1ccccc1,-3.3,x,-2.6,42.1*,-0.9,-1.9,1.0
Cn1cnc(S(=O)(=O)N[C@H]2C=C[C@@H](CC(=O)N3CCN(c4ccccc4)CC3)O[C@@H]2CO)c1,x,-4.5,x,x,x,x,x
C[C@@H]1CCCCO[C@H](CN(C)Cc2ccc(Cl)c(Cl)c2)[C@@H](C)CN([C@@H](C)CO)C(=O)c2cc(NS(=O)(=O)c3cn(C)cn3)ccc2O1,x,-6.0,x,x,x,x,x
C=CCn1c(SCC(=O)Nc2ncc(Cc3ccc(Br)cc3)s2)nnc1-c1ccncc1,-0.8,2.8,-5.7,37.3*,-4.1,5.9,4.5
COCC(=O)N(C)C[C@H]1Oc2ncc(C#CC3(O)CCCC3)cc2C(=O)N([C@@H](C)CO)C[C@H]1C,x,0.6,x,x,x,x,x
CC(C)OC(=O)n1c(=S)oc2ccccc21,3.7,32.2,7.4,2.8,-1.1,-2.1,x
C[C@@H]1CN([C@@H](C)CO)S(=O)(=O)c2ccc(C#CCN(C)C)cc2O[C@H]1CN(C)C,x,2.4,x,x,x,x,x

# Screens deposited in PubChem BioAssay by several laboratories.
